Data: PubChem BioAssay (Tox21)
A number with no mark means an inactive call. Results filed as inconclusive are left out. Where a call stands in place of a potency, no number is given. Active and inactive are the calls of the source. Unless noted, the call rests on the fitted dose curve.

Columns and labels:
[1] = Nuclear factor erythroid 2-related factor 2/antioxidant responsive element (Nrf2/ARE) small molecule agonists: qHTS cell viability counter screen in human keratinocytes (AID 1919968; active means well fitted curve in the direction sought with a large enough effect in the repeat runs; an effect the other way counts as inactive or inconclusive; further: nearly all actives have a fitted effect of over 55% in size; further: potency means the concentration at half of the fitted maximal effect)
Summary of the method: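 Cells of the KeratinoSens line were plated at 1,500 per well and left for 5 h before compound transfer from DMSO stocks. After a 23 h incubation (37 C, 5% CO2), CellTiter-Fluor was added. Signal was taken as fluorescence intensity 1 h later.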

[2] = Nuclear factor erythroid 2-related factor 2/antioxidant responsive element (Nrf2/ARE) small molecule agonists: luciferase reporter gene qHTS assay in human keratinocytes (AID 1919969); further: nearly all actives have a fitted effect of over 35% in size; further: potency means the concentration at half of the fitted maximal effect
[3] = target: KiSS-1 receptor (Homo sapiens) (UniProt Q969F8); experiment: Human kisspeptin (KISS1R) small molecule agonists, calcium flux assay in KISS1R-HEK293 cells (AID 1920064; active means well fitted curve in the direction sought with a large enough effect in the repeat runs; an effect the other way counts as inactive or inconclusive)
Chain of KiSS-1 receptor (Homo sapiens) (Q969F8 whole entry, looked up): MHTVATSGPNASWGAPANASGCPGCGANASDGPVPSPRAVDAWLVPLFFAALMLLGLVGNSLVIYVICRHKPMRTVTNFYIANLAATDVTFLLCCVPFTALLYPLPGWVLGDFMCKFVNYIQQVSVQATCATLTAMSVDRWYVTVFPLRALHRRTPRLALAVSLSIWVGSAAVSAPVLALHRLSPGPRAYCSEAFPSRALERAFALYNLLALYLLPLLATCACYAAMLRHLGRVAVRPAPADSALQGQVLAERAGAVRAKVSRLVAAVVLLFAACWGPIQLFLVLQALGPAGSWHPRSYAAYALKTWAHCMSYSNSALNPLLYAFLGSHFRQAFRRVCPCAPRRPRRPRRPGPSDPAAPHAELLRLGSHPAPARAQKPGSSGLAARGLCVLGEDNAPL
Summary of the method: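 Cell line: HEK293, stable human KISS1R. Dye loading 1 h at 37 C after 18 h culture. Read: kinetic fluorescence, 480/540 nm, 3 min at 1 s intervals.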

[4] = G protein-coupled receptor (GPCR) small molecule agonists, calcium flux assay: HEK293 wild type cell line counter screen (AID 1920065)
Summary of the method: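 Tox21 10K compounds, 15 concentrations each in triplicate, pin-transferred in DMSO onto dye-loaded cells; kinetic read at 480/540 nm for 3 min, 1 s intervals.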

[5] = p53 small molecule agonists, cell-based qHTS assay with human liver microsomes (AID 1963577)
Summary of the method: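 Compounds act here after metabolic activation: human liver microsomes and NADPH, both at 0.5 mg/mL final, were co-added to p53RE-bla cells. Incubation ran 16 h at 37 C, followed by LiveBLAzer detection.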

[6] = p53 small molecule agonists, cell-based qHTS assay with rat liver microsomes (AID 1963578)
Summary of the method: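 Read-out is beta-lactamase reporter fluorescence (LiveBLAzer, 2 h, room temperature, dark) in p53RE-bla cells treated 16 h at 37 C with compound, rat liver microsomes and NADPH, both 0.5 mg/mL final.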

[7] = p53 small molecule agonists, cell-based qHTS assay with human liver microsomes: qHTS cell viability counter screen (AID 1963579); further: nearly all actives have a fitted effect of over 45% in size; further: potency means the concentration at half of the fitted maximal effect
Summary of the method: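 Cells carrying the p53 response-element beta-lactamase reporter are treated for 16 h at 37 C with test compounds in the presence of human liver microsomes and NADPH (both 0.5 mg/mL final); ATP-based CellTiter-Glo luminescence then reports viability.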

[8] = p53 small molecule agonists, cell-based qHTS assay: qHTS cell viability counter screen (AID 1963581); further: nearly all actives have a fitted effect of over 45% in size; further: potency means the concentration at half of the fitted maximal effect
Summary of the method: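 ATP content measured by luminescence in HCT-116 p53RE-bla cells treated 16 h at 37 C, same wells as the reporter screen.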

[9] = p53 small molecule agonists, cell-based qHTS assay (AID 1963582; active means well fitted activation curve with a large enough effect in the signal ratio in the repeat runs, not every such curve was filed as active; the % refers to the signal ratio)
Summary of the method: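 16 h compound exposure (37 C) of p53 response element–bla cells, preceded by 5 h recovery at 37 C/5% CO2; read-out via LiveBLAzer B/G FRET substrate, 2 h RT, fluorescence intensity.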

[10] = target: 5-hydroxytryptamine receptor 2A (Homo sapiens) (UniProt P28223); experiment: 5-hydroxytryptamine receptor 2A (HTR2A) small molecule agonists, cell-based qHTS assay (AID 1963587); further: nearly all actives have a fitted effect of over 30% in size; further: potency means the concentration at half of the fitted maximal effect
Chain of 5-hydroxytryptamine receptor 2A (Homo sapiens) (P28223 whole entry, looked up): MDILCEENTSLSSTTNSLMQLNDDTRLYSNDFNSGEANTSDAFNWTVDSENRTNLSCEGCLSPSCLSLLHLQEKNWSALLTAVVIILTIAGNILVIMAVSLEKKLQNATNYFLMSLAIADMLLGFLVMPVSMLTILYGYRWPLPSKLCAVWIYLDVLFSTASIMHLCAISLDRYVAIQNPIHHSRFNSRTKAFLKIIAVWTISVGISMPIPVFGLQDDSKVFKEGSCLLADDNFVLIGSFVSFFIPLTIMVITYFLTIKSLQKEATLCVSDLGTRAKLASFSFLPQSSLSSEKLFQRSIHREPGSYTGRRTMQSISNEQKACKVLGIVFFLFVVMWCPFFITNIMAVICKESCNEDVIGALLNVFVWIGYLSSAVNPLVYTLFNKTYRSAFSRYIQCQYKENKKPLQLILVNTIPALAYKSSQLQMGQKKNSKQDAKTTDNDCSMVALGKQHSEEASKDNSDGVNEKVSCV
Summary of the method: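 Kinetic calcium-flux fluorescence (2 min, 1 sec intervals) after compound addition in agonist mode. HTR2A-CHO cells were cultured 18 h, then dye-loaded 1 h at 37 C.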

[11] = target: Muscarinic acetylcholine receptor M1 (Homo sapiens) (UniProt P11229); experiment: Cholinergic receptor muscarinic 1 (CHRM1) small molecule antagonists, cell-based qHTS assay (AID 1963588); further: nearly all actives have a fitted effect of over 40% in size; further: potency means the concentration at half of the fitted maximal effect
Chain of Muscarinic acetylcholine receptor M1 (Homo sapiens) (P11229 whole entry, looked up): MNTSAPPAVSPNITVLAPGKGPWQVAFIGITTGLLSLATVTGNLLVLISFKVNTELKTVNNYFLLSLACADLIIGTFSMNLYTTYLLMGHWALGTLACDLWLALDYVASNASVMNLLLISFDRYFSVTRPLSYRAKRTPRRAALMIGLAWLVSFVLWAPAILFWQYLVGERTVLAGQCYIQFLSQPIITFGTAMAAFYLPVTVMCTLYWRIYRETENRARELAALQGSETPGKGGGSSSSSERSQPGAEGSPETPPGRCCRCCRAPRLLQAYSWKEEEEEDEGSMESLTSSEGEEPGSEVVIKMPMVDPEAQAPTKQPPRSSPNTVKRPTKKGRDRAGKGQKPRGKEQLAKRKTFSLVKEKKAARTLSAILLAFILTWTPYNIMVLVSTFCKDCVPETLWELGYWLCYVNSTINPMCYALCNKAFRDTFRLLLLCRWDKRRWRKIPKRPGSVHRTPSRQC
Summary of the method: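 Compounds were tested at 15 concentrations in three independent runs. Dye-loaded CHRM1-CHO cells were exposed 5 min at room temperature before stimulation by acetylcholine added at 50nM. Intracellular calcium was read kinetically on FDSS for 3 min.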

[12] = target: Muscarinic acetylcholine receptor M1 (Homo sapiens) (UniProt P11229); experiment: Cholinergic receptor muscarinic 1 (CHRM1) small molecule agonists, cell-based qHTS assay (AID 1963589); further: nearly all actives have a fitted effect of over 35% in size
Summary of the method: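 Homogeneous fluorescence calcium flux, agonist mode. Human M1-expressing CHO cells; compound dosed at 15 concentrations, three independent runs; signal sampled every 1 sec.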

[13] = cAMP Responsive Elements (CRE) small molecule agonists, cell-based qHTS assay (AID 1963590)
Summary of the method: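 HEK 293T cells stably bearing CRE-bla were plated at 2,000 cells per well and rested 18 h. Compounds, positive controls or DMSO were added for 3 h at 37 C. LiveBLAzer B/G substrate was then loaded for 2 h at room temperature.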

[14] = target: D(2) dopamine receptor (Homo sapiens) (UniProt P14416); experiment: Dopamine D2 receptor (DRD2) small molecule agonists, cell-based qHTS assay (AID 1963594); further: nearly all actives have a fitted effect of over 35% in size
Chain of D(2) dopamine receptor (Homo sapiens) (P14416 whole entry, looked up): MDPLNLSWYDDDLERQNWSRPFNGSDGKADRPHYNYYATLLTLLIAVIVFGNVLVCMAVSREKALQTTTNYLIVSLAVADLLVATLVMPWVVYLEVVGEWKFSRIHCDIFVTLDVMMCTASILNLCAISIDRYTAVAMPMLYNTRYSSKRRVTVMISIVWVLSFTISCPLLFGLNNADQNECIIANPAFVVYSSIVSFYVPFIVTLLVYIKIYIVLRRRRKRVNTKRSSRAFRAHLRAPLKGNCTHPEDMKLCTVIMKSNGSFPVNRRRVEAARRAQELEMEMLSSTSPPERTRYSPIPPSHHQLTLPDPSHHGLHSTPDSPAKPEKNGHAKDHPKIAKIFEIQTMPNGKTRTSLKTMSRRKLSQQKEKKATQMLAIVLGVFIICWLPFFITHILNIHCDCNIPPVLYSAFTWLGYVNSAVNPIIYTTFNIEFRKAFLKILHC
Summary of the method: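 cAMP accumulation in DRD2-HEK293 cells measured by HTRF after 1 h detection; compounds added 10 min before NKH477 (200nM […]) forskolin-analogue stimulation, 30 min at room temperature, with Ro20-1724 present at 0.1 mM final.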

[15] = p53 small molecule agonists, cell-based qHTS assay with rat liver microsomes: qHTS cell viability counter screen (AID 1963580); further: nearly all actives have a fitted effect of over 45% in size
Summary of the method: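 Cytotoxicity counter screen: intracellular ATP read by CellTiter-Glo luminescence in the p53 reporter wells. HCT-116 p53RE-bla cells were treated for 16 h at 37 C alongside rat liver microsomes and NADPH, each 0.5 mg/mL final.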

[16] = target: 5-hydroxytryptamine receptor 2A (Homo sapiens) (UniProt P28223); experiment: 5-hydroxytryptamine receptor 2A (HTR2A) small molecule antagonists, cell-based qHTS assay (AID 1963586); further: nearly all actives have a fitted effect of over 45% in size
Summary of the method: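 CHO cells stably expressing human HTR2A were plated for 18 h at 37 C, then loaded with calcium dye for 1 h. Compounds were preincubated 5 min at room temperature before DOI (4 nM solution) was added. Kinetic fluorescence was read for 3 min.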

[17] = target: Beta-2 adrenergic receptor (Homo sapiens) (UniProt P07550); experiment: Adrenergic beta2 receptor (ADRB2) small molecule antagonists, cell-based qHTS assay (AID 1963592); further: series mostly up to about 92 µM; nearly all actives have a fitted effect of over 50% in size
Chain of Beta-2 adrenergic receptor (Homo sapiens) (P07550 whole entry, looked up): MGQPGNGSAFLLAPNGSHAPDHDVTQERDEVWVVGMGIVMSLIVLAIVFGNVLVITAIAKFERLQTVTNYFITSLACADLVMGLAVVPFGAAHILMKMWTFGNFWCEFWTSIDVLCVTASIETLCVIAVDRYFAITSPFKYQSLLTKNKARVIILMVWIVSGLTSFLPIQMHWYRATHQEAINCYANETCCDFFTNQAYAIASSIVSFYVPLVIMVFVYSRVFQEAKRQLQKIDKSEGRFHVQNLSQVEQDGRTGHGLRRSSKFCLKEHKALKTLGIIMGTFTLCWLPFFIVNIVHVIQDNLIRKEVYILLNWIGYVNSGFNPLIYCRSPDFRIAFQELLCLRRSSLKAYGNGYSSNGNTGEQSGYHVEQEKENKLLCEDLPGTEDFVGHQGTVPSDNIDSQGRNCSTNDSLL
Summary of the method: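 Assay format: CHO-ADRB2 cells, 18-20hr seeding at 37C/5% CO2, then compound plus 1nM isoproterenol agonist mix for 0.5hr RT. Homogeneous time-resolved fluorescence cAMP detection after 1hr, expressed as 665/615 nm ratio.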

[18] = target: Beta-2 adrenergic receptor (Homo sapiens) (UniProt P07550); experiment: Adrenergic beta2 receptor (ADRB2) small molecule agonists, cell-based qHTS assay (AID 1963593);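 further: CHO cells stably overexpressing human ADRB2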
Summary of the method: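 CHO cells stably over-expressing ADRB2 were plated overnight at 37C, then dosed with compounds plus a stimulation mix containing 100uM IBMX and 25uM Ro-20-1724 for 0.5hr at room temperature. cAMP was measured by HTRF competition, 1hr.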

[19] = target: D(2) dopamine receptor (Homo sapiens) (UniProt P14416); experiment: Dopamine D2 receptor (DRD2) small molecule antagonists, cell-based qHTS assay (AID 1963595; active means well fitted inhibition curve with a large enough effect in the signal ratio in the repeat runs, with a control signal flat; the % refers to the signal ratio; further: potency means the concentration at half of the fitted maximal effect)
Summary of the method: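 HEK293 cells stably expressing DRD2, preincubated with 0.1 mM Ro20-1724 and compounds 10 min, were stimulated with 200 nM NKH477 plus 12 nM quinpirole for 30 min at room temperature; cAMP measured by HTRF (665/620 nm).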

[20] = cAMP Responsive Elements (CRE) small molecule antagonists, cell-based qHTS assay (AID 1963591; active means well fitted inhibition curve with a large enough effect in the signal ratio in the repeat runs, not every such curve was filed as active; the % refers to the signal ratio)
Summary of the method: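 First, CRE-bla HEK293T cells settled 18 h at 37 C. Next, compound and 0.25 uM final NKH477 were applied for 3 h. Last, LiveBLAzer B/G substrate was loaded for 2 h at room temperature.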

| SMILES | Potency [1] | Potency [2] | Potency [3] | Potency [4] | Potency [5] | Potency [6] | Potency [7] | Potency [8] | Potency [9] | Potency [10] | Potency [11] | Potency [12] | Potency [13] | Potency [14] | Potency [15] | Potency [16] | Potency [17] | Potency [18] | Potency [19] | Potency [20] |
| --- | --- | --- | --- | --- | --- | --- | --- | --- | --- | --- | --- | --- | --- | --- | --- | --- | --- | --- | --- | --- |
| Cc1[nH]cnc1C[C@H]1CCc2c(C)c3ccccc3n2C1=O | inactive | inactive | inactive | inactive | inactive | inactive | inactive | inactive | inactive | 42.6 µM (active) | 25.9 µM (active) | inactive | inactive | inactive |  |  |  |  |  |  |
| CCC(C)(C)OC | inactive | inactive |  | inactive |  |  | inactive | inactive |  | inactive | inactive | inactive | inactive | inactive | inactive | inactive | inactive | inactive | inactive |  |
| CCCCCCOc1ccccc1C(N)=O | inactive | inactive | inactive | inactive | inactive | inactive | inactive | inactive |  |  |  | inactive | inactive | inactive | inactive | inactive | inactive |  | inactive | inactive |
| COc1cc(/C=C/C(=O)CC(=O)/C=C/c2ccc(O)c(OC)c2)ccc1O | 48.9 µM (active) | 15.4 µM (active) |  |  |  |  | 16.3 µM (active) | 46.1 µM (active) |  | 22 µM (active) | inactive |  |  | inactive |  | inactive | inactive |  |  |  |
| CC(C(O)c1ccccc1)N(C)CCOC(c1ccccc1)c1ccccc1 (stereo not given) | 18.8 µM (active) | inactive | inactive | inactive | inactive | inactive | inactive | inactive |  | 23.9 µM (active) | 1.16 µM (active) | inactive |  | inactive | inactive |  |  |  | inactive |  |
| CCCCCCCCn1sc(Cl)c(Cl)c1=O | 13.7 µM (active) | 4.86 µM (active) | inactive | inactive | inactive | inactive | 36.3 µM (active) |  |  | 43.6 µM (active) | inactive | inactive |  | inactive |  |  | inactive | inactive | 27.3 µM (active) |  |
| CNC(=S)NN | 12.2 µM (active) | 6.11 µM (active) | inactive | inactive | inactive | inactive |  | inactive |  | inactive | inactive |  |  | inactive |  |  | inactive | inactive |  |  |
| C=C(C)C1CC=C(C)C(=O)C1 (stereo not given) | inactive | inactive | inactive | inactive |  |  | 32.2 µM (active) | inactive |  | inactive | inactive |  | inactive | inactive | inactive | inactive | inactive | inactive | inactive | inactive |
